Data taken from the supplement of paper PMC10849652.
Of roughly 7,900 targets only a part is listed; those with a hit were picked by preference. About 0.6% of all pairs of compound and target were hits.

Legend:
Assay in all cases: log2 fold change, soluble protein after heating vs DMSO (PISA); higher = thermal stabilisation; K562 cells, 10 uM, 30 min; active = over 0.2 and 3.5 SD of the protein, either way, in both replicates (recomputed)
[1] = compound: COC1=CC=C(C=C1)CN2C=CC3=C2C=C(C=C3)C(=O)NO
Outline: (§1)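 K562 cells at 2×10^6 cells/mL were exposed to 10 μM compound for 30 min, then aliquots were heated for 3 min across 48°C-58°C, pooled, and extracted in PBS containing 0.5% NP-40 at 4°C. The supernatant after 21,000xg for 90 min was taken as soluble protein and measured by TMTpro 16plex LC-MS/MS with channel sums equalised. Thermal stability is reported relative to control samples, with values from duplicates. Fold changes are given on a log2 scale.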

filanesib = compound: CON(C)C(=O)N1N=C(c2cc(F)ccc2F)S[C@@]1(CCCN)c1ccccc1 [filanesib]
Outline: as §1

zotarolimus = compound: CO[C@H]1C[C@@H]2CC[C@@H](C)[C@@](O)(O2)C(=O)C(=O)N2CCCC[C@H]2C(=O)O[C@H]([C@H](C)C[C@@H]2CC[C@H](n3cnnn3)[C@H](OC)C2)CC(=O)[C@H](C)/C=C(\C)[C@@H](O)[C@@H](OC)C(=O)[C@H](C)C[C@H](C)/C=C/C=C/C=C/1C [zotarolimus]
Outline: as §1

idasanutlin = compound: COc1cc(C(=O)O)ccc1NC(=O)[C@@H]1N[C@@H](CC(C)(C)C)[C@](C#N)(c2ccc(Cl)cc2F)[C@H]1c1cccc(Cl)c1F [idasanutlin]
Outline: as §1

[2] = compound: COc1cc2nc(-c3cc(F)ccc3O)nc(N[C@@H]3CNC[C@H]3C(C)(C)O)c2cc1OC
Outline: as §1

gefitinib = compound: COc1cc2ncnc(Nc3ccc(F)c(Cl)c3)c2cc1OCCCN1CCOCC1 [gefitinib]
Outline: as §1

lapatinib = compound: CS(=O)(=O)CCNCc1ccc(-c2ccc3ncnc(Nc4ccc(OCc5cccc(F)c5)c(Cl)c4)c3c2)o1 [lapatinib]
Outline: as §1

alisertib = compound: COc1cc(Nc2ncc3c(n2)-c2ccc(Cl)cc2C(c2c(F)cccc2OC)=NC3)ccc1C(=O)O [alisertib]
Outline: as §1

[3] = compound: COc1cccc2cc(-c3nc([C@H]4CC[C@H](C(=O)O)CC4)n4ncnc(N)c34)[nH]c12
Outline: as §1

pictilisib = compound: CS(=O)(=O)N1CCN(Cc2cc3nc(-c4cccc5[nH]ncc45)nc(N4CCOCC4)c3s2)CC1 [pictilisib]
Outline: as §1

Measured: log2 fold change

UBE3B (UniProt Q7Z3V4)
inactive: [1] 0.03 | filanesib 0.058 | zotarolimus 0.086 | idasanutlin 0.065 | [2] 0.247 | gefitinib -0.037 | lapatinib 0.212

TMEM164 (UniProt Q5U3C3)
inactive: [1] 0.045 | filanesib -0.306 | zotarolimus -0.039 | idasanutlin -0.031 | alisertib 0.211 | [2] 0.098 | gefitinib -0.013 | [3] 0.198 | lapatinib -0.06 | pictilisib 0.008

TRAPPC11 (UniProt Q7Z392)
inactive: [1] 0.015 | filanesib -0.018 | zotarolimus 0.024 | idasanutlin -0.039 | alisertib -0.052 | [2] -0.03 | gefitinib -0.012 | [3] -0.019 | lapatinib -0.014 | pictilisib 0.042

TNFAIP8 isoform 4 (UniProt O95379)
inactive: [1] 0.027 | filanesib -0.015 | zotarolimus 0.085 | idasanutlin -0.055 | alisertib -0.01 | [2] 0.046 | gefitinib 0.028 | [3] 0.041 | lapatinib 0.065 | pictilisib -0.027

TTC33 (UniProt Q6PID6)
Chain of UniProt Q6PID6 (Q6PID6 whole entry, looked up): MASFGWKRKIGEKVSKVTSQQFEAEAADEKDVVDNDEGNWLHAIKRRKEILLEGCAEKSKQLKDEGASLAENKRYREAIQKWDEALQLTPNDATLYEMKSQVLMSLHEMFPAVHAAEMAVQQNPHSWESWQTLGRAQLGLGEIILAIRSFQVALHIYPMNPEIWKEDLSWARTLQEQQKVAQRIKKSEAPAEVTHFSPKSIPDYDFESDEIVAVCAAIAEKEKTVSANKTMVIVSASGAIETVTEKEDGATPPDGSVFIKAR
inactive: [1] 0.094 | filanesib 0.031 | zotarolimus -0.113 | idasanutlin -0.039 | alisertib 0.071 | [2] 0.082 | [3] 0.086 | lapatinib -0.15 | pictilisib -0.093

TSG101 (UniProt Q99816)
inactive: [1] 0 | filanesib -0.07 | zotarolimus 0.029 | idasanutlin -0.031 | alisertib -0.049 | [2] 0.007 | gefitinib 0.011 | [3] 0.016 | lapatinib -0.013 | pictilisib 0.025

TMEM128 (UniProt Q5BJH2)
inactive: [1] -0.065 | filanesib 0.152 | zotarolimus -0.181 | idasanutlin 0.035 | [2] 0.025 | gefitinib 0.076 | lapatinib -0.068

UBA52 (UniProt P62987)
inactive: [1] 0 | filanesib 0.519 | zotarolimus -0.171 | idasanutlin 0.308 | alisertib -0.131 | [2] -0.203 | [3] -0.275 | lapatinib 0.141 | pictilisib -0.177

TSEN2 (UniProt Q8NCE0)
inactive: [1] 0.018 | filanesib 0.043 | zotarolimus 0 | idasanutlin -0.065 | alisertib -0.075 | [2] 0.077 | gefitinib 0.028 | [3] 0.114 | lapatinib -0.015 | pictilisib 0.013

UBLCP1 (UniProt Q8WVY7)
Chain of UniProt Q8WVY7 (Q8WVY7 whole entry, looked up): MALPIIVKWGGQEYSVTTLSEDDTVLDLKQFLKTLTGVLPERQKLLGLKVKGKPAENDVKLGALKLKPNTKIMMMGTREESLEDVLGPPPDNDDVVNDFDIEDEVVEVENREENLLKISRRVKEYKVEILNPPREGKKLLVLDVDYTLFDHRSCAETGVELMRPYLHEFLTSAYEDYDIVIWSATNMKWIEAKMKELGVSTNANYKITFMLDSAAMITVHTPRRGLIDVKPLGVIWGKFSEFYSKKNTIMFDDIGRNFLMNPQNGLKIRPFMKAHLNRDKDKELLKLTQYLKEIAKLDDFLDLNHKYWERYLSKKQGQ
inactive: [1] -0.046 | filanesib -0.001 | zotarolimus -0.008 | idasanutlin -0.013 | alisertib 0.028 | [2] 0.181 | gefitinib 0.044 | [3] -0.034 | lapatinib 0.021 | pictilisib 0.028

TOM1L2 (UniProt Q6ZVM7)
inactive: [1] -0.04 | filanesib 0.029 | zotarolimus -0.036 | idasanutlin -0.002 | gefitinib 0.028

UHRF1BP1L (UniProt A0JNW5)
inactive: [1] -0.027 | filanesib 0.038 | zotarolimus 0.093 | idasanutlin -0.073 | alisertib -0.08 | [2] 0.179 | gefitinib 0.05 | [3] 0.034 | lapatinib -0.006 | pictilisib -0.046

TXN2 (UniProt Q99757)
inactive: [1] 0.039 | filanesib 0.015 | zotarolimus 0.211 | idasanutlin 0.108 | alisertib -0.19 | [2] -0.015 | gefitinib 0.042 | [3] -0.023 | lapatinib -0.078 | pictilisib -0.186

TSFM (UniProt P43897)
inactive: [1] 0.152 | filanesib -0.146 | zotarolimus 0.042 | idasanutlin 0.039 | alisertib 0.047 | [2] 0.12 | gefitinib 0.117 | [3] -0.002 | lapatinib -0.006 | pictilisib 0.066

TNFRSF8 (UniProt P28908)
inactive: [1] 0.019 | filanesib 0.11 | zotarolimus -0.019 | idasanutlin 0.04 | alisertib -0.011 | [2] 0.074 | gefitinib 0.067 | [3] 0 | lapatinib 0.003 | pictilisib 0.047

VPS8 (UniProt Q8N3P4)
inactive: [1] 0.092 | filanesib 0.001 | zotarolimus 0.043 | idasanutlin -0.03 | alisertib 0.133 | [2] 0.01 | gefitinib 0.076 | [3] -0.025 | lapatinib 0.046 | pictilisib 0.055

TMEM63B (UniProt Q5T3F8)
Chain of UniProt Q5T3F8 (Q5T3F8 whole entry, looked up): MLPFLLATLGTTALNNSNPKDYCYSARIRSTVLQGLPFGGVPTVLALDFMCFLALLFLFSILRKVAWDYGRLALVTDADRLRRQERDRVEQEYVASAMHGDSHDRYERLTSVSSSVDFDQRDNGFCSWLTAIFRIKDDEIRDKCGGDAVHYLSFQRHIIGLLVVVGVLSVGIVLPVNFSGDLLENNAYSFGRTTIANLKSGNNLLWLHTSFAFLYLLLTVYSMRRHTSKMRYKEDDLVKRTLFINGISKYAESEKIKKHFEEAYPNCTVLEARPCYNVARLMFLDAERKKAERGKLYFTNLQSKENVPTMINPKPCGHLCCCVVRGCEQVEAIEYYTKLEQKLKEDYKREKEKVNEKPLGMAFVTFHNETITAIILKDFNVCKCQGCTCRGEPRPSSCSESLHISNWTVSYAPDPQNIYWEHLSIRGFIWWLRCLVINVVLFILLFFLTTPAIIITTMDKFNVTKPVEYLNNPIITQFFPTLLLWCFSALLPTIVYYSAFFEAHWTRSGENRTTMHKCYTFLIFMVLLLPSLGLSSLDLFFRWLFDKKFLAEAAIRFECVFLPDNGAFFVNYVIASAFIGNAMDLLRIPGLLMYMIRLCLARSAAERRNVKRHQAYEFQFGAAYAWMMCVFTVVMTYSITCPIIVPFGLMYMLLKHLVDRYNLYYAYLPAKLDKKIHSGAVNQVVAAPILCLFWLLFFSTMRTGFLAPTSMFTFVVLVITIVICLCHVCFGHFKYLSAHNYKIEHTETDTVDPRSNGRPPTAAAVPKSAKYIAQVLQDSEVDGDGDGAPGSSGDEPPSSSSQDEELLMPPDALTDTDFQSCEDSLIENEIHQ
inactive: [1] -0.125 | filanesib -0.089 | zotarolimus -0.018 | idasanutlin 0.011 | alisertib -0.037 | [2] -0.028 | gefitinib -0.03 | [3] -0.028 | lapatinib 0.032 | pictilisib 0.003

VAMP7 (UniProt P51809)
inactive: [1] 0.035 | filanesib -0.095 | zotarolimus -0.005 | idasanutlin -0.111 | alisertib -0.072 | [2] 0.099 | gefitinib 0.033 | [3] 0.012 | lapatinib -0.005 | pictilisib -0.001

VTI1B (UniProt Q9UEU0)
inactive: [1] -0.089 | filanesib -0.027 | zotarolimus -0.063 | idasanutlin -0.026 | alisertib 0.046 | [2] 0 | gefitinib -0.023 | [3] 0.137 | lapatinib 0.002 | pictilisib 0.061

TSC2 (UniProt P49815)
Chain of UniProt P49815 (P49815 whole entry, looked up): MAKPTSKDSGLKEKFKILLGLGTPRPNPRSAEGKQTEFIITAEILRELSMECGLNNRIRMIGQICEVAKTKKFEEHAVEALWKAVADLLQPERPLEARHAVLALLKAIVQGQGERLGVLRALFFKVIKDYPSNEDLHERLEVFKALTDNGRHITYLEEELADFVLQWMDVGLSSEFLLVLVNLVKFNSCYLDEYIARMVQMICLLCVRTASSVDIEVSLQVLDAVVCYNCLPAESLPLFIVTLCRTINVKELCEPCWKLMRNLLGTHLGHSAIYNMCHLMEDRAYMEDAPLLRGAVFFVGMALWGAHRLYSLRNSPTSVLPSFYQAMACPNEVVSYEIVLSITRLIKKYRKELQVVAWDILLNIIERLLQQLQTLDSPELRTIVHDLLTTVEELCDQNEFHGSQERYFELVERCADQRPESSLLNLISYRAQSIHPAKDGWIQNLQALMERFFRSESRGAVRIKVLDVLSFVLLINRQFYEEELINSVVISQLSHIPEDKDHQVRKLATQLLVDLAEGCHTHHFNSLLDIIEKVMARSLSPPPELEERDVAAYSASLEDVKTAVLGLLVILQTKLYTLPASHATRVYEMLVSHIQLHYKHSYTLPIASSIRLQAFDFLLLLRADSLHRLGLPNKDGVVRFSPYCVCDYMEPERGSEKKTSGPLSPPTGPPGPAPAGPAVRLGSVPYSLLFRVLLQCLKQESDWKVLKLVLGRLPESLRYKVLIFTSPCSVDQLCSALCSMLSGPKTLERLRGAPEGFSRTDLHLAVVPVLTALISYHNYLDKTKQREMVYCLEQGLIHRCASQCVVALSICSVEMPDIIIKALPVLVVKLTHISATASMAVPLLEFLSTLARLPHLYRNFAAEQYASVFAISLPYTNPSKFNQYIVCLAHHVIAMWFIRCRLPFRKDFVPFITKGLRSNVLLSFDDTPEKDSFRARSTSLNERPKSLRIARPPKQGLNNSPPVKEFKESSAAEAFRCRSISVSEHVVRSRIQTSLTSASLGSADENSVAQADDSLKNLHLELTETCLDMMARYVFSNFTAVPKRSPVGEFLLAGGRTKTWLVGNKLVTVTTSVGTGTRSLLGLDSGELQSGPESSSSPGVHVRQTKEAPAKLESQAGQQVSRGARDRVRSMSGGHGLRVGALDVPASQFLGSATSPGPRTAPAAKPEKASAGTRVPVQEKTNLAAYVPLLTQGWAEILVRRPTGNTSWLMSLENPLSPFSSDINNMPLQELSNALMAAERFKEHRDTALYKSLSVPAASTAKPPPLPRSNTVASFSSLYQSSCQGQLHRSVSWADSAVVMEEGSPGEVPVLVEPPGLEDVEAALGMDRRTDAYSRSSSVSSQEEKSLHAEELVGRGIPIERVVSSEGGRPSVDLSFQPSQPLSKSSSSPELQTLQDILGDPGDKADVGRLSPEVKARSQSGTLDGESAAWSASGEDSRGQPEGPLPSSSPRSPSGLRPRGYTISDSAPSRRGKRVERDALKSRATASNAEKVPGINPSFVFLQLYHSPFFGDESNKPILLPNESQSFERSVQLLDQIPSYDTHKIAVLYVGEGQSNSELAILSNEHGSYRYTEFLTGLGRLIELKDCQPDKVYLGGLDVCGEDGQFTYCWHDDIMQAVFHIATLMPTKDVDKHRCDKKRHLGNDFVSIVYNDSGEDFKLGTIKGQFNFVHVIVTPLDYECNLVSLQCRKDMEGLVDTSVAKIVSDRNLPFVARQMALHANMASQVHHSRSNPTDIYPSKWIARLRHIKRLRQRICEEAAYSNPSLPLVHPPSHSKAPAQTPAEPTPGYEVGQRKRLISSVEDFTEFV
inactive: [1] 0.361 | filanesib 0.198 | zotarolimus -0.181 | idasanutlin 0.017 | alisertib 0.195 | [2] -0.039 | [3] 0.139 | lapatinib 0.135 | pictilisib 0.076

TRIM44 (UniProt Q96DX7)
inactive: [1] -0.074 | filanesib 0.022 | zotarolimus 0.005 | idasanutlin -0.025 | alisertib 0.008 | [2] -0.047 | gefitinib -0.027 | [3] -0.033 | lapatinib 0.025 | pictilisib 0.039

TMEM184C (UniProt Q9NVA4)
Chain of UniProt Q9NVA4 (Q9NVA4 whole entry, looked up): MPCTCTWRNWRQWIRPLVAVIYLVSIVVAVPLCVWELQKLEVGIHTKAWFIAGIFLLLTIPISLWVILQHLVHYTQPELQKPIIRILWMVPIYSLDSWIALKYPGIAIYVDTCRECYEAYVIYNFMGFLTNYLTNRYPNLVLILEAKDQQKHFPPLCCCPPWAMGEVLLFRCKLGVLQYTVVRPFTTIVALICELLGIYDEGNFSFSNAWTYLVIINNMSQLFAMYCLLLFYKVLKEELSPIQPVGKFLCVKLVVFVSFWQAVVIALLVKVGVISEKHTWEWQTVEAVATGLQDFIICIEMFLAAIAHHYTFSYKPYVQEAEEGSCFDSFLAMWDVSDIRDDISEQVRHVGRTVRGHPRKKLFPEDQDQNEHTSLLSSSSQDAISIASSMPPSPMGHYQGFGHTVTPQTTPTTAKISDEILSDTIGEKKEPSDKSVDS
inactive: [1] -0.006 | filanesib 0.162 | zotarolimus -0.11 | idasanutlin -0.112 | alisertib 0.059 | gefitinib -0.043 | [3] 0.077 | pictilisib 0.162

XRCC1 (UniProt P18887)
inactive: [1] -0.129 | filanesib 0.088 | zotarolimus -0.018 | idasanutlin -0.045 | pictilisib -0.065

UBE4B isoform 4 (UniProt O95155)
inactive: [1] 0.04 | filanesib -0.009 | zotarolimus -0.008 | idasanutlin -0.031 | alisertib -0.035 | [2] 0.021 | gefitinib -0.048 | [3] 0.021 | lapatinib -0.01 | pictilisib 0.063

WDR18 (UniProt Q9BV38)
inactive: [1] -0.04 | filanesib 0.02 | zotarolimus -0.024 | idasanutlin 0.039 | alisertib -0.041 | [2] 0.056 | gefitinib 0.024 | [3] 0.035 | lapatinib 0.005 | pictilisib -0.004

USP14 (UniProt P54578)
inactive: [1] 0.023 | filanesib -0.035 | zotarolimus 0.04 | idasanutlin -0.051 | alisertib -0.057 | [2] -0.008 | gefitinib 0.007 | [3] -0.043 | lapatinib 0.031 | pictilisib 0.026

TOP2A isoform 4 (UniProt P11388)
inactive: [1] 0.052 | filanesib 0.486 | zotarolimus 0.079 | idasanutlin 0.24 | alisertib -0.144 | [2] -0.029 | gefitinib -0.042 | [3] -0.4 | lapatinib 0.13 | pictilisib -0.071

TRAPPC8 (UniProt Q9Y2L5)
Chain of UniProt Q9Y2L5 (Q9Y2L5 whole entry, looked up): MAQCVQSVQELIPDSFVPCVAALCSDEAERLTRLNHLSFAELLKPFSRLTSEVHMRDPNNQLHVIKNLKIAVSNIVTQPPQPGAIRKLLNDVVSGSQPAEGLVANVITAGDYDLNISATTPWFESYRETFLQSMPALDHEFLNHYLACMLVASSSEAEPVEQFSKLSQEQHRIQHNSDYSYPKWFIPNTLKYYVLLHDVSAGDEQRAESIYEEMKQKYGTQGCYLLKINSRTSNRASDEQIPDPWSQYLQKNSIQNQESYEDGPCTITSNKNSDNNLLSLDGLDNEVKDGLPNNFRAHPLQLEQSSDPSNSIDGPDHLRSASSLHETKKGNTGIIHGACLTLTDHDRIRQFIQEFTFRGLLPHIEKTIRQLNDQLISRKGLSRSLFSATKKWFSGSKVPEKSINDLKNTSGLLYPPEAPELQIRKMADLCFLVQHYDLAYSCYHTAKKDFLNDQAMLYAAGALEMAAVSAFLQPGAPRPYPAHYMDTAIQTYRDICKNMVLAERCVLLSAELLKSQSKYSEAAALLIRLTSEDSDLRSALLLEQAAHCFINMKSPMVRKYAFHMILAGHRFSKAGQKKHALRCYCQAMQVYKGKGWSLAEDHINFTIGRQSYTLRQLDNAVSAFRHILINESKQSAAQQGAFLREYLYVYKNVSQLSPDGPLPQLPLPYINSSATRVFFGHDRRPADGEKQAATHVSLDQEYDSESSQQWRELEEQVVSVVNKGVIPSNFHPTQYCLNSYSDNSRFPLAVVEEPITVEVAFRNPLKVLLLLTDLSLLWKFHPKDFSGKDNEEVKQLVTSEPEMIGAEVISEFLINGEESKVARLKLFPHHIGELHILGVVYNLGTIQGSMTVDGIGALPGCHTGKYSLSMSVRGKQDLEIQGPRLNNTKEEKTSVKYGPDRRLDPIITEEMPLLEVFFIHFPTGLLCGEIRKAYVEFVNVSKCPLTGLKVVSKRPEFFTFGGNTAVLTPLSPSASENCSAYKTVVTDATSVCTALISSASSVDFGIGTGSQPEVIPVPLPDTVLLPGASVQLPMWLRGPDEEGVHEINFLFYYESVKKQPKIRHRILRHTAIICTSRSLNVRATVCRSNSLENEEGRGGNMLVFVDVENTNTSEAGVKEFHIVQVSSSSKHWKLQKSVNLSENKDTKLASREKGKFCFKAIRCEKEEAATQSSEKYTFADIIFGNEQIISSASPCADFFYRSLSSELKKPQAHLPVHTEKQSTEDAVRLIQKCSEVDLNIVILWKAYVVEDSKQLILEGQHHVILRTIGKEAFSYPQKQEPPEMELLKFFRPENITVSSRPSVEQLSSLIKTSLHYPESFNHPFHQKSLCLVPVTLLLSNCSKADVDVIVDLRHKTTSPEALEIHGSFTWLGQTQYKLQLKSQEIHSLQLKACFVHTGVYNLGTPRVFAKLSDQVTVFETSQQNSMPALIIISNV
inactive: [1] 0.032 | filanesib -0.017 | zotarolimus 0.03 | idasanutlin -0.059 | alisertib 0.003 | [2] 0.013 | gefitinib 0.009 | [3] -0.021 | lapatinib 0.021 | pictilisib -0.001

UNC119B (UniProt A6NIH7)
inactive: [1] -0.232 | filanesib 0.059 | zotarolimus 0.074 | idasanutlin -0.034 | alisertib -0.185 | [2] 0.069 | gefitinib 0.116 | [3] -0.002 | lapatinib 0.06 | pictilisib 0.092

UTP3 (UniProt Q9NQZ2)
inactive: [1] -0.058 | filanesib 0.368 | zotarolimus 0.125 | idasanutlin 0.26 | alisertib -0.09 | [2] -0.074 | [3] -0.067 | lapatinib 0.204 | pictilisib -0.06

UBAP2L (UniProt F8W726)
inactive: alisertib -0.074 | [2] -0.069 | gefitinib -0.012 | [3] -0.084 | lapatinib 0.067 | pictilisib 0.078

UBE2J2 isoform 3 (UniProt Q8N2K1)
inactive: filanesib 0.146 | zotarolimus -0.031 | idasanutlin 0.092 | [2] 0.134 | lapatinib -0.07 | pictilisib -0.145
